Structures can show the parent of a compound that is named as a salt. ± gives the standard deviation.
Tests used:
Jurkat [1] = assay: mean cell size (FSC-A) relative to DMSO control (fraction of control); higher = larger cells; conditions: 48 h
Outline: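 Jurkat cells seeded at 600 cells/µl were incubated 1 h, then exposed for 48h to the Enzo Screen-Well FDA Approved Drug Library v2.0 at 25µM in 0.9% (v/v) final DMSO. Drugs that cut counts below 20% of controls were diluted 10-fold and retested, down to 25nM. Cell count and mean cell size (forward scatter area) were read on an Accuri C6 flow cytometer, relative to solvent-only controls. Plates held 6-12 controls; values are means of 3 biological replicates.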

Jurkat [2] = assay: cell count relative to DMSO control (fraction of control); higher = more cells (less growth inhibition); conditions: 48 h

| Compound | mean cell size (Jurkat [1]) | cell count (Jurkat [2]) |
| --- | --- | --- |
| CC(=O)NO [Acetohydroxamic Acid] (concentration: 25 µM) | 1.02 ± 0.059 | 0.755 ± 0.016 |
| CC(C)(C)NC(=O)[C@H]1CC[C@H]2[C@@H]3CC[C@H]4NC(=O)C=C[C@]4(C)[C@H]3CC[C@]12C [Finasteride] (concentration: 25 µM) | 0.978 ± 0.046 | 0.684 ± 0.12 |
| CCN[C@H]1C[C@H](C)S(=O)(=O)c2sc(S(N)(=O)=O)cc21 [Dorzolamide·HCl] (concentration: 25 µM) | 0.965 ± 0.04 | 0.675 ± 0.14 |
| COc1c(C)c2c(c(O)c1C/C=C(\C)CCC(=O)OCCN1CCOCC1)C(=O)OC2 [Mycophenolate Mofetil] (concentration: 25 µM) | 0.892 ± 0.0081 | 0.203 ± 0.039 |
| CCCCCCCCc1ccc(CCC(N)(CO)CO)cc1 [Fingolimod] (concentration: 25 µM) | 1.03 ± 0.035 | 0.953 ± 0.12 |
| CC1(C)O[C@@H]2[C@@H](CO[C@@]3(COS(N)(=O)=O)OC(C)(C)O[C@@H]23)O1 [Topiramate] (concentration: 25 µM) | 0.969 ± 0.024 | 1.14 ± 0.14 |
| Cc1cc(C2CCCCC2)n(O)c(=O)c1 [Ciclopirox] (concentration: 2.5 µM) | 1.14 ± 0.032 | 0.395 ± 0.07 |
| NC(N)=Nc1nc(CSCC/C(N)=N/S(N)(=O)=O)cs1 [Famotidine] (concentration: 25 µM) | 0.979 ± 0.035 | 1.19 ± 0.12 |
| CC[C@]1(O)C[C@H]2CN(CCc3c([nH]c4ccccc34)[C@@](C(=O)OC)(c3cc4c(cc3OC)N(C=O)[C@H]3[C@@](O)(C(=O)OC)[C@H](OC(C)=O)[C@]5(CC)C=CCN6CC[C@]43[C@@H]65)C2)C1 [Vincristine Sulfate] (concentration: 25 nM) | 0.985 ± 0.011 | 0.083 ± 0.066 |
| CC(C)[C@H](N)C(=O)OCC(CO)OCn1cnc2c(=O)[nH]c(N)nc21 (some centres undefined) [Valganciclovir·HCl] (concentration: 25 µM) | 1.06 ± 0.054 | 0.892 ± 0.099 |
| C#Cc1cccc(Nc2ncnc3cc(OCCOC)c(OCCOC)cc23)c1 [Erlotinib] (concentration: 25 µM) | 0.838 ± 0.026 | 0.666 ± 0.04 |
| Nc1nc2c(ncn2COCCO)c(=O)[nH]1 [Acyclovir (Acycloguanosine) Zovirax] (concentration: 25 µM) | 0.977 ± 0.028 | 0.842 ± 0.022 |
| CC1=C(/C=C/C(C)=C\C=C\C(C)=C\C(=O)O)C(C)(C)CCC1 [Alitretinoin] (concentration: 25 µM) | 0.927 ± 0.025 | 0.555 ± 0.18 |
| Cc1ccc(C(=O)c2cc(O)c(O)c([N+](=O)[O-])c2)cc1 [Tolcapone] (concentration: 25 µM) | 0.966 ± 0.023 | 0.864 ± 0.15 |
| OCCN(CCO)c1nc(N2CCCCC2)c2nc(N(CCO)CCO)nc(N3CCCCC3)c2n1 [Dipyridamole] (concentration: 25 µM) | 0.9538 ± 0.0084 | 0.652 ± 0.1 |
| CN1C(=O)OC(C)(C)C1=O [Trimethadione] (concentration: 25 µM) | 1.07 ± 0.016 | 1.02 ± 0.025 |
| C=CC1=C(C(=O)O)N2C(=O)[C@@H](NC(=O)/C(=N\OCC(=O)O)c3csc(N)n3)[C@H]2SC1 [Cefixime] (concentration: 25 µM) | 0.977 ± 0.018 | 0.846 ± 0.069 |
| Clc1ccc2nsnc2c1NC1=NCCN1 [Tizanidine·HCl] (concentration: 25 µM) | 1.01 ± 0.014 | 0.771 ± 0.054 |
| CC(C)c1c(C(=O)Nc2ccccc2)c(-c2ccccc2)c(-c2ccc(F)cc2)n1CC[C@@H](O)C[C@@H](O)CC(=O)O [Atorvastatin Calcium] (concentration: 25 µM) | 1.05 ± 0.028 | 0.552 ± 0.07 |
| O=NN(CCCl)C(=O)NCCCl [Carmustine] (concentration: 25 µM) | 1.066 ± 0.0089 | 0.767 ± 0.014 |
| CC(CCc1ccc(O)cc1)NCCc1ccc(O)c(O)c1 (centres undefined) [Dobutamine·HCl] (concentration: 25 µM) | 0.952 ± 0.042 | 0.464 ± 0.13 |
| CC1(C)S[C@@H]2[C@H](NC(=O)COc3ccccc3)C(=O)N2[C@H]1C(=O)O [Penicillin V Potassium] (concentration: 25 µM) | 0.994 ± 0.015 | 1.09 ± 0.09 |
